The text below walks through data of PMC7862700, “An all-to-all approach to the identification of sequence-specific readers for epigenetic DNA modifications on cytosine”.

Assay in all cases: DAPPL (digital affinity profiling via proximity ligation, sequencing); 10 mM Tris-HCl pH 7.5, 50 mM NaCl, 1 mM DTT, 4% glycerol, room temperature, 30 min; GST-TFs on glutathione beads, 16-mer random dsDNA library, 0.1% formaldehyde crosslink after washing; high values mean tight binding
One assay addresses T1, FEV (Homo sapiens, UniProt Q99581 1-238).
T1 sequence: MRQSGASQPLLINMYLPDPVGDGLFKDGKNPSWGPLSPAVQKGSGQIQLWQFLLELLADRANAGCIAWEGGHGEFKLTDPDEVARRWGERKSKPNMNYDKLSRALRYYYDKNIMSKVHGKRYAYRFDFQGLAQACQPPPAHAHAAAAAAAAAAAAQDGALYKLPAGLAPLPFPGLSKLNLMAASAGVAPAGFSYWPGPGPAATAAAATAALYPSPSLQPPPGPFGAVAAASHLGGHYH
Particulars: protein: recombinant; tags: N-terminal GST; dsDNA, one strand shown. The essentials: (§1)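 Binding signal is each hexamer's read frequency for a factor divided by its frequency in the tag-only sample. The factors were GST-fused human transcription factors from yeast, captured on glutathione beads, DNA-barcoded and pooled with that sample. Pools were incubated with 200 nmole of a random double-stranded 16-mer DNA library in Tris/NaCl/DTT/glycerol buffer at room temperature for 30 min, then washed, crosslinked with 0.1% formaldehyde, proximity-ligated with BsaI/T4 ligase (1 h, 37 °C), PCR-amplified and sequenced on an Illumina NextSeq500.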

In another assay the target is ETV5 (Homo sapiens, UniProt P41161 1-510). Particulars: protein: recombinant; tags: N-terminal GST; dsDNA, one strand shown. The essentials: as §1
The next assay addresses HSF1 (Homo sapiens, UniProt Q00613 1-529). Particulars: protein: recombinant; tags: N-terminal GST; chain copies: 3; dsDNA, one strand shown. The essentials: as §1
A further assay has as its target T2, SPIC (Homo sapiens, UniProt Q8N5J4 1-248).
T2 sequence: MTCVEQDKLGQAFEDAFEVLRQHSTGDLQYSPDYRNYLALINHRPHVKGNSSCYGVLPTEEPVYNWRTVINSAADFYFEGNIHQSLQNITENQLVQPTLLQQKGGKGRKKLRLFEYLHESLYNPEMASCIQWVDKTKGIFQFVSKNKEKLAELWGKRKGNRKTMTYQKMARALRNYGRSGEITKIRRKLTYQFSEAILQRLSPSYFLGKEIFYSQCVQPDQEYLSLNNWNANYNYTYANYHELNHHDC
Particulars: protein: recombinant; tags: N-terminal GST; dsDNA, one strand shown. The procedure, abridged: as §1

The target in a further assay is ELF4 (Homo sapiens, UniProt Q99607 1-663). Particulars: protein: recombinant; tags: N-terminal GST; dsDNA, one strand shown. The essentials:
as §1

The target in another assay is T3, ELK4 (Homo sapiens, UniProt P28324-2 1-405).
T3 sequence: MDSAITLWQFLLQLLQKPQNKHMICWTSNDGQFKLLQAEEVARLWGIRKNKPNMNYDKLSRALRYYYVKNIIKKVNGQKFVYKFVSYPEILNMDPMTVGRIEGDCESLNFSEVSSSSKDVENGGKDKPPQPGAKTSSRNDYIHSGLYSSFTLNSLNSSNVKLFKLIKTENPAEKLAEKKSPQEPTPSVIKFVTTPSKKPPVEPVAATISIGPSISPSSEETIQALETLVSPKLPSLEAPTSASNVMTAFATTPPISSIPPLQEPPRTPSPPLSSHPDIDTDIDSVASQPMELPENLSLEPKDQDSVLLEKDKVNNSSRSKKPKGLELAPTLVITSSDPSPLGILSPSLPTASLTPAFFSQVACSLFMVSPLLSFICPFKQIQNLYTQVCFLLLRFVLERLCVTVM
Particulars: protein: recombinant; tags: N-terminal GST; dsDNA, one strand shown. The procedure, abridged:
as §1

A further assay deals with T4, ETV2 (Homo sapiens, UniProt O00321 1-342).
T4 sequence: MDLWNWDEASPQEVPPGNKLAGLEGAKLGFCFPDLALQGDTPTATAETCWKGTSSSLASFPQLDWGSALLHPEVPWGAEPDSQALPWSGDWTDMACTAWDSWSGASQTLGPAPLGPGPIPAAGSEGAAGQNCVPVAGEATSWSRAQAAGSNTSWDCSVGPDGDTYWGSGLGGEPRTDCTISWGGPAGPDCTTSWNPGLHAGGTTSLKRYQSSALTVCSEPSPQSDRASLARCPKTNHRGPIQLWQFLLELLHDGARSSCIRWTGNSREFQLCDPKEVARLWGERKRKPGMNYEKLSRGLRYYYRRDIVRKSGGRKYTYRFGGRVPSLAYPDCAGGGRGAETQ
Particulars: protein: recombinant; tags: N-terminal GST; dsDNA, one strand shown. The essentials: as §1

The target in the next assay is T5, ELF3 (Homo sapiens, UniProt P78545 1-371).
T5 sequence: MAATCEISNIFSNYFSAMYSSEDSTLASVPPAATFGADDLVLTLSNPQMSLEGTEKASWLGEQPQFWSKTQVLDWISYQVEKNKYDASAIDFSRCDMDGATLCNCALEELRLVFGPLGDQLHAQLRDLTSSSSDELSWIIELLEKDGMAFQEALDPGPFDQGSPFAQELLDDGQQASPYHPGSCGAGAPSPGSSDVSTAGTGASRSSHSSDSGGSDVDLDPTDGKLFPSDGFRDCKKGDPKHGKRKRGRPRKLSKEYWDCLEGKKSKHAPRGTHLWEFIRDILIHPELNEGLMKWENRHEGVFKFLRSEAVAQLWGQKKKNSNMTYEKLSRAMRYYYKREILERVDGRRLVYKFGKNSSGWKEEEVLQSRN
Particulars: protein: recombinant; tags: N-terminal GST; dsDNA, one strand shown. The procedure, abridged: as §1

In another assay the target is CRX (Homo sapiens, UniProt O43186 1-299). Particulars: protein: recombinant; tags: N-terminal GST; dsDNA, one strand shown. The essentials: as §1
The target in a further assay is ETV1 (Homo sapiens, UniProt P50549 1-477). Particulars: protein: recombinant; tags: N-terminal GST; dsDNA, one strand shown. The procedure, abridged: as §1
The target of another assay is T6, ERF (Homo sapiens, UniProt P50548 1-548).
T6 sequence: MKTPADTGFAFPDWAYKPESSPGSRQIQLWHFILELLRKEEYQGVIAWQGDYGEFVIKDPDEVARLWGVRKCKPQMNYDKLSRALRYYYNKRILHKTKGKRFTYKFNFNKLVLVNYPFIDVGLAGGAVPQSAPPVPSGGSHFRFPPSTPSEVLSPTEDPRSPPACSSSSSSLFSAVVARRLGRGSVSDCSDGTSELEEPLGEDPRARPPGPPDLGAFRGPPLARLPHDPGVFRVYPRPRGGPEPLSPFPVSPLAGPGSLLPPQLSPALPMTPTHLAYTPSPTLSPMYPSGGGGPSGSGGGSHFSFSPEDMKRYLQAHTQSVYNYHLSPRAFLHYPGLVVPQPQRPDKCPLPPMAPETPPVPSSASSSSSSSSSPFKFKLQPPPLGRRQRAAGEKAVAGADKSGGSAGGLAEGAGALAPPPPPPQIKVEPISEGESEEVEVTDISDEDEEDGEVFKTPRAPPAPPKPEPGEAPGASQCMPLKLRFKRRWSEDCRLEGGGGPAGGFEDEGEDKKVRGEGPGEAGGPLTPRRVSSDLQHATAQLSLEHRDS
Particulars: protein: recombinant; tags: N-terminal GST; dsDNA, one strand shown. The essentials: as §1

Another assay addresses T7, ETV3L (Homo sapiens, UniProt Q6ZN32 1-361).
T7 sequence: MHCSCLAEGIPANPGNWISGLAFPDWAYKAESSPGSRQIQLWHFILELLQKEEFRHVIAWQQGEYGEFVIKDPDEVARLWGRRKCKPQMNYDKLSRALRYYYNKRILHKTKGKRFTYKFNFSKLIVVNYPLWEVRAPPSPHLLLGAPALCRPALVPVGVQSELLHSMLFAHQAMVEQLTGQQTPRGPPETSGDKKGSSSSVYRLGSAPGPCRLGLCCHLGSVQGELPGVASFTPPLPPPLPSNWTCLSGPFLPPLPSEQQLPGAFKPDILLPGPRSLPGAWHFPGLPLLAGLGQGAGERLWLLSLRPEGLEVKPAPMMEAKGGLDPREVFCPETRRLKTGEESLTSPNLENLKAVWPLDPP
Particulars: protein: recombinant; tags: N-terminal GST; dsDNA, one strand shown. The essentials: as §1

Another assay has as its target T8, ETS2 (Homo sapiens, UniProt P15036 1-469).
T8 sequence: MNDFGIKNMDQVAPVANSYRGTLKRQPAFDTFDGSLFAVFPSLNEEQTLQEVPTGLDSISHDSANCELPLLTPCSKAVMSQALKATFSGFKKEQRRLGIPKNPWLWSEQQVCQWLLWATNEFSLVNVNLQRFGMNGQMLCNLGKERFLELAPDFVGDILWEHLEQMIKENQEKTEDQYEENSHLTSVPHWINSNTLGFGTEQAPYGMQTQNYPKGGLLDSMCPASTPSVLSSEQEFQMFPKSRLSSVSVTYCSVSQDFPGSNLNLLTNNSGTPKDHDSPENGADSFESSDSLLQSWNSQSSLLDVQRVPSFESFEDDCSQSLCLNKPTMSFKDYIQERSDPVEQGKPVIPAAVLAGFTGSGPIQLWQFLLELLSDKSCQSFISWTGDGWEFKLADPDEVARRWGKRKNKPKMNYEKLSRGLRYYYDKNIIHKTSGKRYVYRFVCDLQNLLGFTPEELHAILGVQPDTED
Particulars: protein: recombinant; tags: N-terminal GST; dsDNA, one strand shown. The essentials: as §1

The target of a further assay is T9, SPDEF (Homo sapiens, UniProt O95238 1-335).
T9 sequence: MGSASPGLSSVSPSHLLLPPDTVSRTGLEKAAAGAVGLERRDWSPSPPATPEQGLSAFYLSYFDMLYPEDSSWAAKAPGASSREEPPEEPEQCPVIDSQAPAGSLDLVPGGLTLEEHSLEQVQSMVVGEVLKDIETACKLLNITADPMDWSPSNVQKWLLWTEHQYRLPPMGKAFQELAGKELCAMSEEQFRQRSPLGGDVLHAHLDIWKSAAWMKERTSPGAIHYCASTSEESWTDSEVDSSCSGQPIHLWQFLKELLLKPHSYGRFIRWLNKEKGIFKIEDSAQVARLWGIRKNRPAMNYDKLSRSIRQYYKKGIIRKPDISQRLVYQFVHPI
Particulars: protein: recombinant; tags: N-terminal GST; dsDNA, one strand shown. The procedure, abridged:
as §1

The target in another assay is T10, ETV7 (Homo sapiens, UniProt Q9Y603 1-341).
T10 sequence: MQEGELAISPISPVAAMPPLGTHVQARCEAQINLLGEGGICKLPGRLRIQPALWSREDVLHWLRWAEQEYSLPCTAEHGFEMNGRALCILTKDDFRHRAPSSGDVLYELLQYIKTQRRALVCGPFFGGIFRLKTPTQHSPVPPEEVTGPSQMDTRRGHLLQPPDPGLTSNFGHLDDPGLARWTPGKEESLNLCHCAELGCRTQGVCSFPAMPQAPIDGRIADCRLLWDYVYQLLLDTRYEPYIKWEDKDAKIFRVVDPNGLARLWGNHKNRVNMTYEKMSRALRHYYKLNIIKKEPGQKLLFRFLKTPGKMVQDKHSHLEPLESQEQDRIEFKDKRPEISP
Particulars: protein: recombinant; tags: N-terminal GST; dsDNA, one strand shown. The procedure, abridged: as §1

The target of the next assay is T11, ELF5 (Homo sapiens, UniProt Q9UKW6-2 1-255).
T11 sequence: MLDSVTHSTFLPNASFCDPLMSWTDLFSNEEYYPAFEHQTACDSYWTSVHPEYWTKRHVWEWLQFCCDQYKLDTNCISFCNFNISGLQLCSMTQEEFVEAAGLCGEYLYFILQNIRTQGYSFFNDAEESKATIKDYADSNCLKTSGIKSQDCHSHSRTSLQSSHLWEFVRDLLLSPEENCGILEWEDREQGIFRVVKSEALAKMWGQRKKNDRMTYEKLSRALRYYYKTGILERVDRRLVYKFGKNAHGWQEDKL
Particulars: protein: recombinant; tags: N-terminal GST; dsDNA, one strand shown. The essentials:
as §1

The target in the next assay is T12, ETV3 (Homo sapiens, UniProt P41162-2 1-143).
T12 sequence: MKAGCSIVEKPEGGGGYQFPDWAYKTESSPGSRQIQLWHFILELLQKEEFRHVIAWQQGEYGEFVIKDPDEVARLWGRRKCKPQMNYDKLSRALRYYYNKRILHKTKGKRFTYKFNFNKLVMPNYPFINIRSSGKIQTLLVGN
Particulars: protein: recombinant; tags: N-terminal GST; dsDNA, one strand shown. The procedure, abridged:
as §1

The target of the next assay is ETV6 (Homo sapiens, UniProt P41212 1-452). Particulars: protein: recombinant; tags: N-terminal GST; dsDNA, one strand shown. The essentials:
as §1

HSF1, sequence (Q00613 whole entry): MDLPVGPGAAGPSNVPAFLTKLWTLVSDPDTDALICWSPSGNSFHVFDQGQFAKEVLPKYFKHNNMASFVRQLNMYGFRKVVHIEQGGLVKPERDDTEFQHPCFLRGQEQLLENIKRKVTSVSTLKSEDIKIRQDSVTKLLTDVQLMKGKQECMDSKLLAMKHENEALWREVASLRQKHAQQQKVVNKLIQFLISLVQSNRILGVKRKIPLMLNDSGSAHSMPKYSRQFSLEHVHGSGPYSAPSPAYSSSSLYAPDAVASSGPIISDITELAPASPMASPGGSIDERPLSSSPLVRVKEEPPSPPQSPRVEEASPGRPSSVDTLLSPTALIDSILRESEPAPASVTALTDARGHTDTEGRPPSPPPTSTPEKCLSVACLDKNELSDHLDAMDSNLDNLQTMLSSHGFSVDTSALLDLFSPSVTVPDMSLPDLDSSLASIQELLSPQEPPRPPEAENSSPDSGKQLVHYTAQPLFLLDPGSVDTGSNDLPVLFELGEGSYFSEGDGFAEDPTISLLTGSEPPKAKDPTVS
ETV5, sequence (P41161 whole entry): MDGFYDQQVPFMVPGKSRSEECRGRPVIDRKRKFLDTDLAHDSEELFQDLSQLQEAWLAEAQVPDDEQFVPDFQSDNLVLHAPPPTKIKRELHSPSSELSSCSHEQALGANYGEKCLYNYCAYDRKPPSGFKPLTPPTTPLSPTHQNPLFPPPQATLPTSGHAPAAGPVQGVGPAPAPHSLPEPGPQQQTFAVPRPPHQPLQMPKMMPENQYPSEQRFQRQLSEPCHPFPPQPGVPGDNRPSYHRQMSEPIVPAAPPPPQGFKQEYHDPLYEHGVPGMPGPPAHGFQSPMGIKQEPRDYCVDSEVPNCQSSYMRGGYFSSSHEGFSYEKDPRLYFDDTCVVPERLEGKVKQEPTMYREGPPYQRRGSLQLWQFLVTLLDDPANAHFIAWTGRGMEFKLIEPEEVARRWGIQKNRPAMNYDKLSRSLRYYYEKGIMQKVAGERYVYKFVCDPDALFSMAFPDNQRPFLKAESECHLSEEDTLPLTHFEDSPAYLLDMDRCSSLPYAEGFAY
ELF4, sequence (Q99607 whole entry): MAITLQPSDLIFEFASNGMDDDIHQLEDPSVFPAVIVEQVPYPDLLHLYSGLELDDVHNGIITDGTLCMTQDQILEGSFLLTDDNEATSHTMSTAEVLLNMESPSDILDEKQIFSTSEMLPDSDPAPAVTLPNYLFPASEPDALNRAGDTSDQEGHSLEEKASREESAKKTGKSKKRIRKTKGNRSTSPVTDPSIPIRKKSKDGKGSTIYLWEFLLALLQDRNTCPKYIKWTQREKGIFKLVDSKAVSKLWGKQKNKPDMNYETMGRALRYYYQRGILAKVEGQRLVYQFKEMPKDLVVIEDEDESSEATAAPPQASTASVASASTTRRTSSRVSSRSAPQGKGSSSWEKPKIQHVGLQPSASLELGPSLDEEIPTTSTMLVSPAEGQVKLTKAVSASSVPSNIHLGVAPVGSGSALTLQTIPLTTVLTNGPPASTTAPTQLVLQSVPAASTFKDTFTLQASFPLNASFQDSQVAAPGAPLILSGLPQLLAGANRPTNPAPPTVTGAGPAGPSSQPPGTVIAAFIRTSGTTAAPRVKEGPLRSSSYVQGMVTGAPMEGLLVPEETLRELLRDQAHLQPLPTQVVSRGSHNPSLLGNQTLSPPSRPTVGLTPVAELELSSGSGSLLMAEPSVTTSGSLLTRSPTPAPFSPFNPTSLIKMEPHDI
CRX, sequence (O43186 whole entry): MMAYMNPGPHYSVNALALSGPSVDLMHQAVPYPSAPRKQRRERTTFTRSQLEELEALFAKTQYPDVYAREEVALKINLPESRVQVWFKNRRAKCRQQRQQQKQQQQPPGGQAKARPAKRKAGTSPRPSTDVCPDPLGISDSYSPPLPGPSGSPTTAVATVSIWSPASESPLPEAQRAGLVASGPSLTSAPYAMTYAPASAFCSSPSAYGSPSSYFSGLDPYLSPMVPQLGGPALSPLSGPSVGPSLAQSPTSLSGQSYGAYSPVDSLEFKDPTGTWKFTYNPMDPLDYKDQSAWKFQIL
ETV1, sequence (P50549 whole entry): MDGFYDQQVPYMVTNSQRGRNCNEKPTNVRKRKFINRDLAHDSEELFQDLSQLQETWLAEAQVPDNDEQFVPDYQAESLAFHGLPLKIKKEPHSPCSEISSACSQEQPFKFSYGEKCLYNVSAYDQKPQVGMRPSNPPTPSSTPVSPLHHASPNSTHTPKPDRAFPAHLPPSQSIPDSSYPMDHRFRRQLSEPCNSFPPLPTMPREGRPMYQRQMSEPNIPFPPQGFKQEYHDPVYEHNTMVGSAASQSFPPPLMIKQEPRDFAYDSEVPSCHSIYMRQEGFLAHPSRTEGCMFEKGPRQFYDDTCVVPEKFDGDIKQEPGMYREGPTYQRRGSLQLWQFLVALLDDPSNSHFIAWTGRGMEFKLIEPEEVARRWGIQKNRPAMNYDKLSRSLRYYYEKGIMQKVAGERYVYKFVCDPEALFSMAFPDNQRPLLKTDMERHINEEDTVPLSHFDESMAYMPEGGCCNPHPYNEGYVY
ETV6, sequence (P41212 whole entry): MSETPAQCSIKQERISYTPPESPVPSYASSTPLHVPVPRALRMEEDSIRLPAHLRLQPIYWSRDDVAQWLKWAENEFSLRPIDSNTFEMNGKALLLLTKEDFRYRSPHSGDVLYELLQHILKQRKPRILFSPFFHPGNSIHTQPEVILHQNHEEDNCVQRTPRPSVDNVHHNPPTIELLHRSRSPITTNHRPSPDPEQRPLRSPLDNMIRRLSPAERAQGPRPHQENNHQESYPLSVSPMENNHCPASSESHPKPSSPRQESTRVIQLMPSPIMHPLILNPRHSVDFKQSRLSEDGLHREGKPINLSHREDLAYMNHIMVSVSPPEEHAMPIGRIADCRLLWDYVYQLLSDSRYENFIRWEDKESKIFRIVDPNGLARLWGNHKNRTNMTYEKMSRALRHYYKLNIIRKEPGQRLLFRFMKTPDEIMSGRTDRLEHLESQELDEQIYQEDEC

With ACGGAT, the binding signal with FEV was 1.54 fold enrichment (6-mer frequency, TF over GST control); in the assay with ETV5, 1.32 fold enrichment (6-mer frequency, TF over GST control); in the assay with HSF1 it was 1.18 fold enrichment (6-mer frequency, TF over GST control); with SPIC, 1.38 fold enrichment (6-mer frequency, TF over GST control); with ELF4 it was 1.19 fold enrichment (6-mer frequency, TF over GST control); in the assay with ELK4 it was 1.12 fold enrichment (6-mer frequency, TF over GST control). The binding signal was 1.2 fold enrichment (6-mer frequency, TF over GST control) with ETV2; 1.3 fold enrichment (6-mer frequency, TF over GST control) with ELF3; 1.61 fold enrichment (6-mer frequency, TF over GST control) in the assay with CRX; 1.23 fold enrichment (6-mer frequency, TF over GST control) with ETV1; 1.11 fold enrichment (6-mer frequency, TF over GST control) with ERF; 1.23 fold enrichment (6-mer frequency, TF over GST control) in the assay with ETV3L. Besides, the binding signal with ETS2 is 1.3 fold enrichment (6-mer frequency, TF over GST control); with SPDEF, 1.94 fold enrichment (6-mer frequency, TF over GST control); with ETV7 it was 1.13 fold enrichment (6-mer frequency, TF over GST control); with ELF5, 1.34 fold enrichment (6-mer frequency, TF over GST control); with ETV3, 1.3 fold enrichment (6-mer frequency, TF over GST control); with ETV6 it was 1.22 fold enrichment (6-mer frequency, TF over GST control).
